Values joined by “and” are separate entries in the source; they are usually repeats but may differ in a detail not shown here. Equal entries are not always repeated. Where a structure was tested more than once in an assay, its records may differ in their call. Active and inactive are the calls of the source. How the source made its calls: active means hit-call score of the fitted dose curve at least 0.9, where 1 is the maximum; inactive means score below 0.9.
Assays:
[1] = APR_HepG2_MitoMembPot_72hr: Apredica 72-hour HepG2 Assay for Mitochondrial Membrane Potential (AID 2282917); details: imaging, actives raise or lower the signal
Summary of the method: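 HepG2 cells exposed 72 h to compounds at 0.39–200 uM (0.5% v/v DMSO, duplicates); MitoTracker Red CMXRos 250 nM loaded 30 min before 3.7% formaldehyde fixation, imaged by HCS fluorescence. Bidirectional fit versus DMSO.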

[2] = APR_HepG2_MitoticArrest_72hr: Apredica 72-hour HepG2 Assay for Mitotic Arrest (AID 2282918); details: high-content imaging, actives raise or lower the signal
Summary of the method: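 HepG2, 72 hr exposure, 0.39–200 uM in duplicate, 0.5% v/v DMSO final. Formaldehyde-fixed, Triton-permeabilized, anti-phospho-histone H3/FITC plus Hoechst. ArrayScan imaging at 20x; curves fit bidirectionally against DMSO baseline.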

[3] = APR_HepG2_MicrotubuleCSK_72hr: Apredica 72-hour HepG2 Assay for Microtubule CSK Stabilty (AID 2282919); details: HepG2 microtubule cytoskeleton, high-content imaging, actives raise or lower the signal
Summary of the method: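 HepG2 human liver cells were dosed for 72 h at ten concentrations from 0.39 to 200 uM in duplicate (0.5% v/v DMSO final). Fixed, permeabilized cells were immunostained for alpha-tubulin (Cy5) with a Hoechst counterstain and imaged at 20x.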

[4] = APR_HepG2_P-H2AX_24hr: Apredica 24-hour HepG2 Assay for H2AX Phosphorylation (AID 2282920); details: high-content imaging, actives raise or lower the signal
Summary of the method: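 HCS fluorescence imaging of phospho-H2A.x immunostain (with Hoechst 33342 nuclear counterstain) in HepG2 after 24 hr compound exposure; 10 concentrations, 0.39–200 uM, duplicate wells, 0.5% v/v DMSO. Gain or loss of signal fitted relative to DMSO baseline.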

[5] = APR_HepG2_StressKinase_72hr: Apredica 72-hour HepG2 Assay for Stress Kinase (AID 2282921); details: HepG2 stress kinase (phospho-c-Jun) imaging, actives raise or lower the signal
Summary of the method: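 HepG2 cells treated 72 hr with 0.39–200 uM compound, 0.5% v/v DMSO, duplicate wells. After formaldehyde fixation and Triton permeabilization, stained with anti-phospho-c-Jun (1:500) and Cy3 secondary, imaged at 20x. Fitted in both directions against DMSO.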

[6] = APR_HepG2_StressKinase_24hr: Apredica 24-hour HepG2 Assay for Stress Kinase (AID 2282922); details: HepG2 stress kinase (phospho-c-Jun) imaging, actives raise or lower the signal
Summary of the method: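 HepG2 cells exposed 24 hr to compound at 0.39–200 uM (10 concentrations, duplicate), 0.5% v/v DMSO final. Fixed in 3.7% formaldehyde, permeabilized with Triton X-100, immunolabeled for phospho-c-Jun with Hoechst 33342; HCS fluorescence imaging, bidirectional fit versus DMSO.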

[7] = APR_HepG2_MitoMass_72hr: Apredica 72-hour HepG2 Assay for Mitochondrial Mass (AID 2282924); details: high-content imaging, actives raise or lower the signal;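 further: MitoTracker Red CMXRos stain intensity per cell imaged as mitochondrial mass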
Summary of the method: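 HepG2 cells were exposed for 72 hr to compounds at 0.39–200 uM (ten concentrations, duplicate, 0.5% v/v DMSO final). Live cells were stained with 250 nM MitoTracker Red CMXRos for 30 min, then fixed in 3.7% formaldehyde and imaged by HCS fluorescence.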

[8] = APR_HepG2_NuclearSize_72hr: Apredica 72-hour HepG2 Assay for Nuclear Size (AID 2282925); details: high-content imaging, actives raise or lower the signal
Summary of the method: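 HepG2 cells were exposed to compounds at ten concentrations from 0.39 to 200 uM (duplicate, 0.5% DMSO final) for 72 hr. After fixation in 3.7% formaldehyde, nuclei were stained with Hoechst 33342 (2 ug/mL) and imaged at 20x.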

[9] = ATG_CRE_CIS: Attagene CIS-FACTORIAL HepG2 Assay for human cAMP Responsive Element (CRE) binding protein 3 (AID 2282926); details: HepG2 CRE cis-reporter, Attagene multiplexed mRNA; actives raise or lower the signal
Summary of the method: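 Endogenous CRE-binding activity in HepG2 is reported through a cis-regulated transfected reporter. Following a day of exposure, mRNA levels are determined by reverse transcription PCR and fluorescent fragment analysis; fits run in both directions versus DMSO.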

[10] = biological target: CCAAT/enhancer-binding protein beta (Homo sapiens) (UniProt P17676); assay: ATG_C_EBP_CIS: Attagene CIS-FACTORIAL HepG2 Assay for human CCAAT/Enhancer Binding Protein (C/EBP) beta (AID 2282927); details: HepG2 Attagene cis-factorial transcription factor reporter; actives raise or lower the signal
Sequence of CCAAT/enhancer-binding protein beta (Homo sapiens) (P17676 whole entry, looked up): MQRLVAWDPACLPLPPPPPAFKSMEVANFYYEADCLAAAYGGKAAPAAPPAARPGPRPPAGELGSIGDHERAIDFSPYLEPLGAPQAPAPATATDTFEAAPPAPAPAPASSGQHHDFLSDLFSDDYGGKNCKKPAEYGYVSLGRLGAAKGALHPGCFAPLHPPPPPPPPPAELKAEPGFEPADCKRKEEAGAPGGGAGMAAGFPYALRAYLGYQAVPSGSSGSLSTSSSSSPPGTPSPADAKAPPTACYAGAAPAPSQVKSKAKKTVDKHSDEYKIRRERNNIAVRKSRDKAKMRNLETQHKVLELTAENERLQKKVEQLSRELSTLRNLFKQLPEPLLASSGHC
Summary of the method: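 Following a 24 h incubation with test chemical, transfected HepG2 cells yielded RNA whose reporter transcripts were quantified by RT-PCR and fluorescent capillary electrophoresis, with DMSO serving as baseline for bidirectional fitting.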

[11] = ATG_CMV_CIS: Attagene CIS-FACTORIAL HepG2 Assay for human CMV (Internal Marker) (AID 2282928); details: HepG2 CMV promoter reporter, transcription factor profiling; actives raise or lower the signal;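 further: endpoint acts as a background internal control marker rather than a target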
Summary of the method: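 CMV internal-marker background readout in transiently transfected HepG2 cells bearing cis-regulated reporter units. Reporter mRNA is measured 24 h after dosing by RT-PCR and capillary electrophoresis, with bidirectional fitting against DMSO.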

[12] = ATG_DR4_LXR_CIS: Attagene CIS-FACTORIAL HepG2 Assay for human Liver X Receptor (LXR), DR4 submotif (AID 2282929); details: HepG2 Attagene DR4 cis-reporter, mRNA transcription; actives raise or lower the signal
Summary of the method: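 Readout: reporter transcript fluorescence after RT-PCR and capillary electrophoresis, fitted bidirectionally against DMSO controls. Human HepG2 liver cells carried transiently transfected multiplexed reporter constructs; endogenous transcription factor activity measured 24 h post-dosing.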

[13] = ATG_AP_1_CIS: Attagene CIS-FACTORIAL HepG2 Assay for human Activator Protein 1 (AP-1) (AID 2282931); details: HepG2 Attagene cis-factorial AP-1 reporter mRNA; actives raise or lower the signal
Summary of the method: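 Reporter transcripts were measured 24 h after dosing by RT-PCR and capillary electrophoresis of fluorescent fragments. Cells: HepG2 carrying transfected cis-regulated reporter constructs reading endogenous factor activity. Gain or loss fitted against DMSO.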

[14] = ATG_AP_2_CIS: Attagene CIS-FACTORIAL HepG2 Assay for human Activator Protein 2 (AP-2) (AID 2282932); details: HepG2 AP-2 cis-reporter, Attagene transcription factor profiling; actives raise or lower the signal
Summary of the method: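 Bidirectional curve fitting against DMSO was applied to reporter mRNA signals from HepG2 cells 24 h after dosing. Cis-promoter reporter units, transiently transfected, were read by RT-PCR plus capillary electrophoresis.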

[15] = ATG_BRE_CIS: Attagene CIS-FACTORIAL HepG2 Assay for human Bone Morphogenetic Protein (BMP) Response Element (BRE) (AID 2282933); details: HepG2 BMP response element reporter, Attagene transcription factor profiling; actives raise or lower the signal
Summary of the method: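 A HepG2 multiplex reporter system measured inducible reporter mRNA 24 h post-dosing. Detection: RT-PCR, 6-FAM primer extension, HpaI digestion, capillary electrophoresis. Activity fitted bidirectionally relative to DMSO.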

[16] = biological target: Retinoic acid receptor alpha (Homo sapiens) (UniProt P10276); assay: ATG_DR5_RAR_CIS: Attagene CIS-FACTORIAL HepG2 Assay for human Retinoic Acid Receptor Alpha (RARE), DR5 submotif (AID 2282934); details: HepG2 Attagene cis-factorial RARE DR5 reporter, mRNA; actives raise or lower the signal;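 on AC50: reporter responds to endogenous RAR alpha beta and gamma in HepG2 not RARA alone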
Sequence of Retinoic acid receptor alpha (Homo sapiens) (P10276 whole entry, looked up): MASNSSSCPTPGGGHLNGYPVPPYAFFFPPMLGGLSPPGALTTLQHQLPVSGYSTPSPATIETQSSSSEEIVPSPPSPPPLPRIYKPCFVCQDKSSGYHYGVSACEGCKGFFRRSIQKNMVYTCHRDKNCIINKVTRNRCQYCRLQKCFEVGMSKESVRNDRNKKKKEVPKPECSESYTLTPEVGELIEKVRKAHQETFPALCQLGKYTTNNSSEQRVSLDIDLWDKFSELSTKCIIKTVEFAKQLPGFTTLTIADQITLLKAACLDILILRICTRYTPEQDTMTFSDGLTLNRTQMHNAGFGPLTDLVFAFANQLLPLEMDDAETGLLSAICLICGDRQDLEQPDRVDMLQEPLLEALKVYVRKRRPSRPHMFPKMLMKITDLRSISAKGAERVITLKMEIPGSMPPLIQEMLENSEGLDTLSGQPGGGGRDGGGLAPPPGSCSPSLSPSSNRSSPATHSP
Summary of the method: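 Endpoint fitted in both directions relative to DMSO as negative control. It reflects DR5 cis-element reporter mRNA induction in transiently transfected HepG2 cells, measured 24 h after dosing through RT-PCR and fluorescent capillary electrophoresis.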

[17] = biological target: Transcription factor E2F1 (Homo sapiens) (UniProt Q01094); assay: ATG_E2F_CIS: Attagene CIS-FACTORIAL HepG2 Assay for human E2F Transcription Factor 1 (AID 2282935); details: HepG2 Attagene cis-reporter, E2F reporter RNA transcripts; actives raise or lower the signal
Sequence of Transcription factor E2F1 (Homo sapiens) (Q01094 whole entry, looked up): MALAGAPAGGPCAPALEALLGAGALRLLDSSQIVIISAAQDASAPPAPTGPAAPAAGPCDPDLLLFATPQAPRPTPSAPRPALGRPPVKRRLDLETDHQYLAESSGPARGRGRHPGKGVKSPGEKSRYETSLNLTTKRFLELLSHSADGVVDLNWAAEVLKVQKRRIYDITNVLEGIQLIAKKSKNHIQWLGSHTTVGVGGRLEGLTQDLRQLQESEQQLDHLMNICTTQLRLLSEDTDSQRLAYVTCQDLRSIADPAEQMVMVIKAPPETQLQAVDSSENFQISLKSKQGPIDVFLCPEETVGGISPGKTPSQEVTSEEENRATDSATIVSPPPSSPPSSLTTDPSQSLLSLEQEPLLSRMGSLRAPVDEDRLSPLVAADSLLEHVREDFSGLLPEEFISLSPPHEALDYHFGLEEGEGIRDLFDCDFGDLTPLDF
Summary of the method: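 Multiplexed cis-reporter assay: HepG2, transient transfection, 24 h dosing, mRNA quantitation by labeled RT-PCR and CE.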

[18] = APR_HepG2_p53Act_72hr: Apredica 72-hour HepG2 Assay for p53 Activation (AID 2282923); details: high-content imaging, actives raise or lower the signal;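 further: average cellular p53 protein immunofluorescence intensity in HepG2 cells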
Summary of the method: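 HepG2 cells exposed 72 h to 0.39–200 uM in 0.5% DMSO, duplicates. Fixed, permeabilized cells immunostained for p53 (Cy5) with Hoechst; imaged at 20x, fluorescence analyzed bidirectionally against DMSO.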

[19] = biological target: Aryl hydrocarbon receptor (Homo sapiens) (UniProt P35869); assay: ATG_Ahr_CIS: Attagene CIS-FACTORIAL HepG2 Assay for human Aryl Hydrocarbon Receptor (Ahr) (AID 2282930); details: HepG2 AhR cis-factorial reporter transcription; actives raise or lower the signal
Sequence of Aryl hydrocarbon receptor (Homo sapiens) (P35869 whole entry, looked up): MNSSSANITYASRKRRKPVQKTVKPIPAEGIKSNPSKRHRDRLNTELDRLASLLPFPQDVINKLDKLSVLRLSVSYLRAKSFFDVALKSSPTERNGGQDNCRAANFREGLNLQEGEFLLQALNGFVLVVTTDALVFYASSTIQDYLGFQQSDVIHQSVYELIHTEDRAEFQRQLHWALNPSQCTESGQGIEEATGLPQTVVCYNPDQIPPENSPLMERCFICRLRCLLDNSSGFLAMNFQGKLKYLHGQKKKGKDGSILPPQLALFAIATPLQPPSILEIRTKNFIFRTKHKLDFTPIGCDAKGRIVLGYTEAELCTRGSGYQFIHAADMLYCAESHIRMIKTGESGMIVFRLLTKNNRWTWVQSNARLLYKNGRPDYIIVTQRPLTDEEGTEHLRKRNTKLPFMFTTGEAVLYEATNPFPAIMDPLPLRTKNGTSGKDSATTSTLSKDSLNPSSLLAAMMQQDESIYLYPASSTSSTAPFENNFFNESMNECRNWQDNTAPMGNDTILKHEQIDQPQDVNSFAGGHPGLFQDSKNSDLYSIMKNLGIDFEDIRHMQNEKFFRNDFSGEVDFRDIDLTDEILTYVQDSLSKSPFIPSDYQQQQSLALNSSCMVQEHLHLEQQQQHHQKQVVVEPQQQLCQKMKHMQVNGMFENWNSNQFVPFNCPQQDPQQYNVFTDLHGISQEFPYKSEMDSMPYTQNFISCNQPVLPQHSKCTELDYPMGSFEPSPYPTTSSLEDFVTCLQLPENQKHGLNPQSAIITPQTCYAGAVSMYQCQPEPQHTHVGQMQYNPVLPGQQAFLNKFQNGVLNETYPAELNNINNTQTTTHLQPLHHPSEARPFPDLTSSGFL
Summary of the method: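 Values derive from bidirectional fitting against DMSO negative control. Underlying signal: cis-element reporter mRNA in transiently transfected HepG2, harvested 24 h post-dose and measured by RT-PCR plus capillary electrophoresis.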

Measured: AC50

CCC(C)(CC)c1cc(NC(=O)c2c(OC)cccc2OC)on1
active: [9] 1.16 µM | [10] 1.48 µM | [12] 32 µM | [15] 9.92 µM | [16] 12.7 µM
inactive: [1] | [2] | [3] | [4] | [5] | [6] | [7] | [8] | [11] | [13] | [14] | [17]

Cc1cccc(C)c1N
inactive: [1] | [2] | [3] | [4] | [5] | [6] | [18] | [7] | [8] | [9] | [10] | [11] | [12] | [13] | [14] | [15] | [16] | [17]

Oc1ccc(C(c2ccc(O)cc2)(C(F)(F)F)C(F)(F)F)cc1
inactive: [1] | [2] | [3] | [4] | [6] | [18] | [7] | [8] | [9] | [10] | [11] | [12] | [14] | [15] | [17]
active: [9] 11.1 µM and 18.5 µM | [11] 7.18 µM and 8.05 µM | [12] 11.1 µM and 12.8 µM and 8.79 µM | [13] 11.1 µM [middle of 4 runs] | [15] 16 µM

CCC(=O)O[C@H]1CC[C@H]2[C@@H]3CCC4=CC(=O)CC[C@]4(C)[C@H]3CC[C@]12C
active: [1] 114 µM | [2] 65 µM | [3] 158 µM | [4] 108 µM | [18] 89.9 µM | [7] 92.1 µM | [8] 50.8 µM | [9] 144 µM [middle of 4 runs] | [11] 72.9 µM and 100 µM | [12] 170 µM and 169 µM and 162 µM | [15] 149 µM and 100 µM and 160 µM
inactive: [6] | [10] | [11] | [12] | [13] | [14] | [15] | [16] | [17]

Sc1ccccc1
inactive: [9] | [10] | [11] | [12] | [19] | [13] | [14] | [15] | [17]

N#Cc1ccc(N(CC(N)=O)CC(F)(F)F)cc1C(F)(F)F
inactive: [1] | [2] | [3] | [4] | [5] | [6] | [18] | [7] | [8] | [9] | [10] | [11] | [12] | [19] | [13] | [14] | [15] | [17]
active: [16] 1.56 µM

Cc1ccc(O)c(C)c1
inactive: [1] | [2] | [3] | [4] | [6] | [18] | [7] | [8] | [9] | [10] | [11] | [12] | [19] | [13] | [14] | [15] | [16] | [17]

C[C@]12CCC(=O)C=C1CC[C@@H]1[C@@H]2CC[C@]2(C)C(=O)CC[C@@H]12
active: [12] 161 µM and 167 µM | [14] 45.1 µM | [16] 36.7 µM and 27.5 µM
inactive: [1] | [2] | [3] | [4] | [6] | [18] | [7] | [8] | [9] | [10] | [11] | [12] | [13] | [14] | [15] | [16] | [17]

Clc1ccc(Cl)cc1
inactive: [1] | [2] | [3] | [4] | [6] | [18] | [7] | [8] | [9] | [10] | [11] | [12] | [19] | [13] | [14] | [15] | [16] | [17]

Cc1ccccc1O
active: [13] 140 µM
inactive: [1] | [2] | [3] | [4] | [6] | [18] | [7] | [8] | [9] | [10] | [11] | [12] | [14] | [15] | [16] | [17]

CO/C=C(/C(=O)OC)c1ccccc1COc1cccc(C(F)(F)F)n1
inactive: [1] | [3] | [4] | [6] | [8] | [9] | [10] | [11] | [13] | [14] | [16] | [17]
active: [2] 29.1 µM | [18] 26.9 µM | [7] 0.638 µM | [12] 7.46 µM | [15] 20.2 µM

CCCCCCCCCc1ccc(O)cc1
inactive: [1] | [2] | [3] | [4] | [6] | [18] | [7] | [8] | [9] | [10] | [11] | [12] | [19] | [13] | [14] | [15] | [16] | [17]
active: [12] 30.2 µM and 11.1 µM | [13] 178 µM | [14] 169 µM | [15] 55.7 µM

Nc1ccc(-c2ccc(N)cc2)cc1
active: [4] 91.2 µM | [18] 106 µM
inactive: [1] | [2] | [3] | [6] | [7] | [8] | [9] | [10] | [11] | [12] | [19] | [13] | [14] | [15] | [16] | [17]
